Assay results taken from PubChem BioAssay (NCI).
About 83,000 compounds went through this panel and 20% of them were active in at least one assay; those are over-represented in the sample as a whole.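 Note: values are percent growth. 100 is the growth of untreated cells, values between 100 and 0 indicate rising inhibition; between -100 and 0 indicates cell death.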 Values without a mark were called inactive. Active and inactive are the calls of the source. How the source made its calls: active means growth percent below 10; inactive means the rest.

Test system: BT-549 breast
Assay: NCI-60 one-dose screen, 48 h (100 = growth as untreated, 0 = no growth, -100 = all killed)
Settings: 10 µM

SMILES	growth
S=c1sc2ccccc2n1CN1CCCCC1	90.3%
Cc1cc(N)c(S(=O)(=O)O)c(N)c1	57.8%
COc1ccccc1NC(=O)C1=C(C)NC(C)=C(C(=O)Nc2ccccc2OC)C1c1cccc([N+](=O)[O-])c1	73.6%
C=CCNc1nnc(C)s1	122%
CCc1nn(Cc2ccccc2)c2nc(C)c(CCc3ccccc3)c(Cl)c12	99.3%
c1c(-c2cc(C3CC3)[nH]n2)n[nH]c1C1CC1	94%
O=C(CCNNC(=O)c1ccncc1)NCc1ccccc1	134%
CC(=O)C1CCCCC1	99.9%
CCOC(=O)/C(C#N)=C/c1cccc(C)c1	64.1%
CC(C(=O)O)(C1CCCCC1)C1(O)CCCCC1 (centres undefined)	103%
CN(C)c1ccc2oc(=O)c3ccccc3c2c1	40.3%
O=C(OCC(O)C1OC(c2ccccc2)OC(COC(=O)c2ccccc2)C1O)c1ccccc1 (centres undefined)	110%
O=C(O)c1ccc(S(=O)(=O)O)cc1	121%
OC1CCCc2ccccc21 (centres undefined)	98.1%
CCCCCCCCCCCCCC(=O)Oc1ccc[nH]c1=O	94.4%
COc1cc2c(cc1OC)[C@H](C(=O)O)[C@@H](c1ccc(OC(C)C)c(OC)c1)N(C)C2=O	91.6%
COC(=O)Nc1nc2ccc(C(=O)c3ccc(F)cc3)cc2[nH]1	32%
Nc1ccccc1SC(CC(=O)c1ccccc1)c1c(Cl)cccc1Cl (centres undefined)	68%

SMILES	growth
CC1=CC(=O)c2ccccc2C1=O	116%
O=C(Nc1ccccc1)OCCc1ccccc1	98.1%
COc1ccccc1N1CCN(C(=S)Nc2ccccc2)CC1	91.7%
O=C1OC(c2ccc(F)cc2)CC1CN1CCOCC1 (centres undefined)	95.5%
CCCNC(=O)c1ccc(S(N)(=O)=O)cc1	120%
COC(=O)CCCCC1=CCC2C(=O)C=C(O)C2C1 (centres undefined)	98.7%
CCOC(=O)CCCS(C)(=O)=O	100%
Nc1ccc(NC(=O)c2cccc(N)c2)cc1	93.3%
CCN(CC)CCNc1ccc(CO)c2sc3ccccc3c(=O)c12	70%
CCOC(=O)c1cc(/C=C/c2ccc(Cl)cc2Cl)on1	26.3%
O=[N+]([O-])c1ccccc1S(=O)c1ccccc1[N+](=O)[O-]	95.3%
COc1cccc(Sc2ccc([N+](=O)[O-])c3no[n+]([O-])c23)c1	46.8%
O=C(NC1CCCCC1)OCc1c(COC(=O)NC2CCCCC2)c(-c2ccc(Cl)c(Cl)c2)n2c1CCC2	53.7%
O=C1OC(=O)C2C1C1(Cl)C(Cl)=C(Cl)C2(Cl)C2C(=O)OC(=O)C21 (centres undefined)	103%
c1ccc(Cc2ccccc2)cc1	123%
COc1ccc2c(NCCCCCCCCNc3c4ccccc4nc4cc(OC)ccc34)c3ccccc3nc2c1	-95.9% (active)
CCCC(=O)c1cc(C)ccc1OC	107%

Test system: MDA-MB-435 melanoma
Assay: as above
Settings: 10 µM

SMILES	growth
S=c1sc2ccccc2n1CN1CCCCC1	104%
CSc1[nH]c(=O)ncc1F	102%
COc1ccc(-c2cc(-c3cc(-c4ccc(OC)cc4)nc(N)n3)nc(N)n2)cc1	97.5%
Cc1cc(N)c(S(=O)(=O)O)c(N)c1	101%
COc1ccccc1NC(=O)C1=C(C)NC(C)=C(C(=O)Nc2ccccc2OC)C1c1cccc([N+](=O)[O-])c1	75.4%
C=CCNc1nnc(C)s1	124%
COC(=O)C(C)Oc1ccc(OC#N)cc1 (centres undefined)	102%
CCc1nn(Cc2ccccc2)c2nc(C)c(CCc3ccccc3)c(Cl)c12	92.4%
c1c(-c2cc(C3CC3)[nH]n2)n[nH]c1C1CC1	109%
O=C(CCNNC(=O)c1ccncc1)NCc1ccccc1	95.7%
CC(=O)Nc1cccc(Cl)c1C	94.8%
CC(=O)C1CCCCC1	104%
CCOC(=O)/C(C#N)=C/c1cccc(C)c1	107%
CC(C(=O)O)(C1CCCCC1)C1(O)CCCCC1 (centres undefined)	105%
CN(C)c1ccc2oc(=O)c3ccccc3c2c1	109%
O=C(OCC(O)C1OC(c2ccccc2)OC(COC(=O)c2ccccc2)C1O)c1ccccc1 (centres undefined)	102%
O=C(O)c1ccc(S(=O)(=O)O)cc1	114%
OC1CCCc2ccccc21 (centres undefined)	104%
CCCCCCCCCCCCCC(=O)Oc1ccc[nH]c1=O	113%
COc1cc2c(cc1OC)[C@H](C(=O)O)[C@@H](c1ccc(OC(C)C)c(OC)c1)N(C)C2=O	101%

SMILES	growth
COC(=O)Nc1nc2ccc(C(=O)c3ccc(F)cc3)cc2[nH]1	-60.2% (active)
Nc1ccccc1SC(CC(=O)c1ccccc1)c1c(Cl)cccc1Cl (centres undefined)	39.7%
CC1=CC(=O)c2ccccc2C1=O	107%
O=C(Nc1ccccc1)OCCc1ccccc1	99%
COc1ccccc1N1CCN(C(=S)Nc2ccccc2)CC1	102%
O=C1OC(c2ccc(F)cc2)CC1CN1CCOCC1 (centres undefined)	109%
CCCNC(=O)c1ccc(S(N)(=O)=O)cc1	117%
COC(=O)CCCCC1=CCC2C(=O)C=C(O)C2C1 (centres undefined)	110%
CCOC(=O)CCCS(C)(=O)=O	119%
Nc1ccc(NC(=O)c2cccc(N)c2)cc1	104%
CCN(CC)CCNc1ccc(CO)c2sc3ccccc3c(=O)c12	38.1%
CCOC(=O)c1cc(/C=C/c2ccc(Cl)cc2Cl)on1	66.8%
O=[N+]([O-])c1ccccc1S(=O)c1ccccc1[N+](=O)[O-]	72.2%
COc1cccc(Sc2ccc([N+](=O)[O-])c3no[n+]([O-])c23)c1	64.4%
O=C(NC1CCCCC1)OCc1c(COC(=O)NC2CCCCC2)c(-c2ccc(Cl)c(Cl)c2)n2c1CCC2	56.3%
O=C1OC(=O)C2C1C1(Cl)C(Cl)=C(Cl)C2(Cl)C2C(=O)OC(=O)C21 (centres undefined)	101%
c1ccc(Cc2ccccc2)cc1	112%
COc1ccc2c(NCCCCCCCCNc3c4ccccc4nc4cc(OC)ccc34)c3ccccc3nc2c1	-100% (active)
CCCC(=O)c1cc(C)ccc1OC	116%
